Bioassay records: PubChem BioAssay, National Center for Advancing Translational Sciences (NCATS)
ELG1 genotox: genotoxicity induction in ELG1-luciferase HEK293T cells | actives 1.3% (n = 330,000) | HEK293T ELG1-luciferase reporter, luminescence, 16 h | Potency, µM (doses to about 46 µM), for the others: at the highest dose activity change, positive = activation, actives largely listed as activators; note: % of control where 0% means no effect; nearly all actives have a fitted effect of over 60% in size
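HEK293T cells expressing luciferase-tagged ELG1 were exposed to compound or DMSO vehicle for 16 hr at 37 °C and 5% CO2. Luciferase activity was then measured with ONE-Glo after 30 min at room temperature.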
Rab9 promoter act: Rab9 promoter activation | Huh7 Rab9 promoter-luciferase reporter, luminescence, 24 h | Potency, µM (doses to about 9.22 µM), for inactives: top-dose activation, negative = inhibition, most hits filed as activators | actives 2.8% (n = 320,000); note: % of control where 0% means no effect; nearly all actives have a fitted effect of over 60% in size
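Rab9 promoter-driven luciferase in stably transfected Huh7 cells; 1500 cells/well rested 2 h, exposed to compound in DMSO for 24 h at 37 °C, 5% CO2. Luminescence read 10 min after adding luciferase reagent at ambient temperature.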
FLuc counter: firefly luciferase modulation, counter-screen for miR-21 project; P08659; purified FLuc, Km substrates, luminescence inhibition; Potency, µM (series often up to 57.5 µM), for inactives: top-dose activity change, negative = inhibition, hits mostly inhibitors; actives 6.9% (n = 360,000);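 note: plate controls were vehicle for no effect and reference inhibitor for full effect; nearly all actives have a fitted effect of over 55% in size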
Target sequence (P08659 whole entry, looked up): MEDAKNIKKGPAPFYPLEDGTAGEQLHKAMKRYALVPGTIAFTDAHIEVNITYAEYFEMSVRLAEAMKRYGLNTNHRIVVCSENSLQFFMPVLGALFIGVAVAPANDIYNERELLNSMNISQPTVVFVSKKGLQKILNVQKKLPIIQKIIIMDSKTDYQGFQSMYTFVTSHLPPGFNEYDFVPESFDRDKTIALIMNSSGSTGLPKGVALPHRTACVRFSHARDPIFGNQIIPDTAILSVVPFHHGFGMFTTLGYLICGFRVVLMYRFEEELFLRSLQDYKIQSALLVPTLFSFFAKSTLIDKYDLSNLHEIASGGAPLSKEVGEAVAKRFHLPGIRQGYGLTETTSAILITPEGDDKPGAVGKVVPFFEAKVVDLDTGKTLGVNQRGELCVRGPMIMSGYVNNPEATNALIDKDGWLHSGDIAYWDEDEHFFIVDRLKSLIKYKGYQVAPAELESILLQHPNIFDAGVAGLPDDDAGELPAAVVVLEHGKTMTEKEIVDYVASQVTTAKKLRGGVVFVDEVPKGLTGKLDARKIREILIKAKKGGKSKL
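Biochemical qHTS of compounds, final roughly 60 µM downward over six points, against 10 nM purified firefly luciferase using Km concentrations of substrates (10 uM D-luciferin, 10 uM ATP) in Tris acetate pH 7.5 buffer; luminescence output.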
ELG1 repair inh: ELG1-dependent DNA repair inhibition. HEK293T ELG1-luciferase reporter, luminescence, 16 h; DNA damage induced by 5-fluorouridine. Potency, µM (doses to about 46.1 µM), for inactives: at the top dose activity change, negative = inhibition, actives largely listed as inhibitors. actives 2.3% (n = 330,000); note: % is set by controls: 0 for no effect and ±100 for the full control effect; nearly all actives have a fitted effect of over 55% in size
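Step one: seed 2,000 cells per well. Step two: pin-transfer compound or DMSO alongside 5-fluorouridine. Step three: incubate 16 hr, 37 °C, 5% CO2. Step four: add ONE-Glo, wait 30 min, read luminescence.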
NPC1 prom act: NPC1 promoter activation | Huh7 NPC1 promoter luciferase reporter, 24 h | Potency, µM (top dose mostly 9.22 µM), inactives show top-dose activation, usual class: activators | actives 2.4% (n = 320,000) | AID 485313; note: % of control where 0% means no effect; nearly all actives have a fitted effect of over 60% in size
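Huh7 cells stably carrying NPC1 promoter–luciferase, plated in Opti-MEM with 10% FBS for 2 h, were exposed to compound in DMSO for 24 h at 37 °C; luciferase reagent was added for 10 min and luminescence read.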
SMN2 splice up: enhancers of SMN2 splice variant expression; HEK293 SMN2-luciferase splicing reporter, luminescence, 30-36 h; Potency, µM (doses to about 46.1 µM), inactives show at the highest dose activity change, positive = activation, hits mostly activators; actives 2.8% (n = 210,000); AID 1458; note: % of control where 0% means no effect; nearly all actives have a fitted effect of over 55% in size
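HEK293 cells carry an SMN2 minigene-luciferase reporter in which exon 7 inclusion puts luciferase in frame. Cells were seeded at 2000 cells/well, attached for 10-12 hours, then exposed to compounds for 30-36 hours at 37C before ONE-Glo luminescence.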
* hit, by the source's call; ? = inconclusive; · = no result shown. Sampled rows, rich in hits. Any-hit rate of the full collection: about 9.2%. Calls come from the whole dose curve; as a rule, active = well fitted curve in the direction sought with a large enough effect; inconclusive = small, poorly fitted or top-dose-only effect, or another doubt; inactive = no such curve, though single readings can be large; an effect the other way counts as inactive or inconclusive. Potency is the fitted concentration of half-maximal effect.

SMILES	ELG1 genotox	Rab9 promoter act	FLuc counter	ELG1 repair inh	NPC1 prom act	SMN2 splice up
Cc1ccccc1CNC(=O)CN(c1cccc(C)c1C)S(C)(=O)=O	·	·	-1%	·	·	·
Cc1ccc(NC(=O)CN(C)C(=O)c2cc3c(s2)CCCCC3)cc1	1%	-9%	-1%	1%	-4%	·
Cc1nnc(N2CCN(c3ccccc3F)CC2)c2c1nnn2Cc1ccccc1Cl	·	·	0%	·	·	7%
CC(C)Sc1nsc2nc(=O)c(/C=C3\C=Nc4ccccc43)c(N)n12	0%	-2%	24µM*	1%	-1%	1%
O=C(O)c1cc(S(=O)(=O)N2CCCCC2)ccc1N1CCCC1	0%	·	·	21%	·	·
COc1ccc(N2CCN(C(=O)C3CCN(S(=O)(=O)c4cccc5nonc45)CC3)CC2)cc1	·	·	-3%	·	·	·
C/C(=N\Nc1ccc(Cl)cc1)c1ccccn1	21µM*	?	11µM*	?	11%	14µM*
CCN(CC(=O)Nc1cccc(OC)c1)C(=O)c1ccco1	-2%	0%	-2%	18%	7%	·
COc1ccc(-c2noc(CCC(=O)Nc3cc(Cl)c(OC)cc3OC)n2)cc1	?	-1%	8.5µM*	1%	0%	2%
CCCC(=O)Nc1ccc(NC(=O)c2ccccn2)cn1	?	2.8µM*	13µM*	?	2.2µM*	·
COc1ccc(-c2nn(-c3ccccc3)cc2/C=N/Nc2cccc(C(=O)O)c2)cc1	?	?	11µM*	?	?	25%
O=C(COC(=O)c1cccc([N+](=O)[O-])c1)c1ccc2c(c1)OCO2	21µM*	2.5µM*	2.7µM*	?	3.5µM*	·
CCOC(=O)Nc1ccc2nc(N3CCCCCC3)sc2c1	10µM*	?	7.6µM*	?	?	·
O=c1c(-c2ccccc2)nc2cnc(N3CCNCC3)nc2n1C1CC1	·	·	·	·	·	-3%
Cc1ccccc1NC(=O)N1c2ccccc2CC1C (stereo not given)	2%	-9%	?	27%	1%	20%
CCOC(=O)c1ccccc1NC(=O)COC(=O)CCNS(=O)(=O)c1ccccc1	-2%	3%	3%	13%	0%	·
CS(=O)(=O)N1CCN(C(=O)Cc2ccc(Br)cc2)CC1	0%	5%	0%	-1%	0%	·
Cc1noc(C(=O)Nc2cccc(Cl)c2)c1Cl	13%	19%	?	?	22%	·
C=C(NC(=O)C(=C)NC(=O)c1csc(C2=NC3c4csc(n4)C4NC(=O)c5csc(n5)C([C@@](C)(O)C(C)O)NC(=O)C5CSC(=N5)/C(=C\C)NC(=O)C(C(C)O)NC(=O)c5csc(n5)[C@]3(CC2)NC(=O)C(C)NC(=O)C(=C)NC(=O)C(C)NC(=O)C(C(C)CC)NC2C=Cc3c(C(C)O)cc(nc3C2O)C(=O)OC4C)n1)C(N)=O (stereo not given in full)	?	-42%	2%	5.2µM*	-33%	·
CCN(CC)C(=O)Oc1ccc2c(=O)c(-c3ccc(OC)cc3)coc2c1	1%	?	8.5µM*	?	1.8µM*	-12%
CCOC(=O)c1[nH]c(C)c(CCC(=O)Nc2ccc(C(C)=O)cc2)c1C	·	·	4%	·	·	·
CC(C)(C)c1cccc(Cn2nnc3ccccc32)c1O	-3%	-3%	-13%	9%	3%	·
COc1ccccc1CNS(=O)(=O)c1c(C(=O)N2CCC(C)CC2)c(C)n(C)c1C	·	·	-1%	·	·	·
COc1ccc(C(=O)Cn2cnc3ccccc3c2=O)cc1	?	3.2µM*	13µM*	?	?	·
COc1ccc(C(=O)Nc2ccccc2C(=O)N/N=C/c2cccc3ccccc23)cc1	-9%	?	0.085µM*	?	?	-60%
CCC(C)Nc1nc(N)c([N+](=O)[O-])c(N2CCCCCC2)n1 (stereo not given)	-5%	-5%	4%	-11%	-4%	·
Cc1nc2ccc(NC(=O)c3cccs3)cc2s1	?	2.5µM*	17µM*	?	3.5µM*	·
Cc1ccccc1NCc1nc2ccccc2n1CCOc1ccccc1	·	·	9.5µM*	·	·	18µM*
CCOc1ccc(-n2nc3cc(C)c(NC(=O)CC)cc3n2)cc1	·	·	?	·	·	-10%
